Laboratory results published in PubChem BioAssay (EPA / NIEHS).
Inconclusive results are not listed. Activity calls are given as the source filed them. How the source made its calls, unless noted: active means hit-call score of the fitted dose curve at least 0.9, where 1 is the maximum; inactive means score below 0.9.

Experiments:
[1] = biological target: Paired box protein Pax-6 (Homo sapiens) (UniProt P26367); assay: ATG_Pax6_CIS: Attagene CIS-FACTORIAL HepG2 Assay for human Paired Box 6 (PAX6) (AID 2282956); conditions: HepG2 CIS-FACTORIAL PAX6 reporter transcription, RNA readout; actives raise or lower the signal
Chain of Paired box protein Pax-6 (Homo sapiens) (P26367 whole entry, looked up): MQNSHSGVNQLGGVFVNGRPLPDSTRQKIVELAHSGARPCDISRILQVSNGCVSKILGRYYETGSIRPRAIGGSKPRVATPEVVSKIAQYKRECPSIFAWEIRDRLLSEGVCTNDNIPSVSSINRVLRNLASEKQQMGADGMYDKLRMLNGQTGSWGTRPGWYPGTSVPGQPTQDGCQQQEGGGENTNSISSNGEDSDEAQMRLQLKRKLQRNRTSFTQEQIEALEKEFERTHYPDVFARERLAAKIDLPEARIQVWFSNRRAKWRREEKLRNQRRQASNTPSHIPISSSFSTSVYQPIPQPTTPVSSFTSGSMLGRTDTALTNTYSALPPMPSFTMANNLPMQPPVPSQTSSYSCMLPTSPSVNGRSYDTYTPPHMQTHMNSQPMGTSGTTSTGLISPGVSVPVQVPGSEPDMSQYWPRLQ
Procedure, shortened: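 Transient MRTU transfection of HepG2 → compound exposure 24 h → TriZol RNA, oligo(dT) RT → PCR, 6-FAM primer extension, HpaI cut → capillary electrophoresis; activity fitted both directions against DMSO.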

[2] = ATG_PXRE_CIS: Attagene CIS-FACTORIAL HepG2 Assay for human Pregnane X Receptor Element (PXRE) (AID 2282957); conditions: HepG2 Attagene CIS-FACTORIAL PXRE reporter, mRNA; actives raise or lower the signal
Procedure, shortened: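 Transfect HepG2 with MRTUs (cis promoter elements); dose chemical, incubate 24 h; isolate RNA, RT with oligo(dT), PCR, 6-FAM label, HpaI cut, CE. Gain/loss fit vs DMSO.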

[3] = ATG_PPRE_CIS: Attagene CIS-FACTORIAL HepG2 Assay for human Peroxisome Proliferator-activated Response Element (PPRE) (AID 2282958); conditions: HepG2 PPRE cis-element reporter, Attagene transcription factor profiling; actives raise or lower the signal
Procedure, shortened: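 In this cell-based multiplex, a PPRE cis element drives a reporter sequence in transiently transfected HepG2 cells. Following 24 h treatment, labeled cDNA amplicons are sized and quantified by capillary electrophoresis, with DMSO defining baseline.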

[4] = ATG_RORE_CIS: Attagene CIS-FACTORIAL HepG2 Assay for human RAR-related Orphan Receptor Element (RORE) (AID 2282959); conditions: HepG2 Attagene cis-factorial RORE reporter, mRNA; actives raise or lower the signal
Procedure, shortened: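 Endogenous factor activity at a cis response element is read as reporter transcript levels in HepG2 cells, 24 h post-dose. Transcripts are quantified by RT-PCR with capillary electrophoresis, and data fitted in both directions against DMSO.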

[5] = ATG_Sox_CIS: Attagene CIS-FACTORIAL HepG2 Assay for human SRY-box transcription factor (SOX) (AID 2282960); conditions: HepG2 Attagene cis-factorial SOX reporter, mRNA; actives raise or lower the signal
Procedure, shortened: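 Measures mRNA induction of a SOX1-associated reporter in HepG2 after 24 h dosing. Fluorescently labelled RT-PCR fragments are separated by capillary electrophoresis, and gain or loss relative to DMSO control is fitted.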

[6] = biological target: Transcription factor Sp1 (Homo sapiens) (UniProt P08047); assay: ATG_Sp1_CIS: Attagene CIS-FACTORIAL HepG2 Assay for human Specificity Protein 1 (Sp1) (AID 2282961); conditions: HepG2 Sp1 cis-reporter transcription, actives raise or lower the signal
Chain of Transcription factor Sp1 (Homo sapiens) (P08047 whole entry, looked up): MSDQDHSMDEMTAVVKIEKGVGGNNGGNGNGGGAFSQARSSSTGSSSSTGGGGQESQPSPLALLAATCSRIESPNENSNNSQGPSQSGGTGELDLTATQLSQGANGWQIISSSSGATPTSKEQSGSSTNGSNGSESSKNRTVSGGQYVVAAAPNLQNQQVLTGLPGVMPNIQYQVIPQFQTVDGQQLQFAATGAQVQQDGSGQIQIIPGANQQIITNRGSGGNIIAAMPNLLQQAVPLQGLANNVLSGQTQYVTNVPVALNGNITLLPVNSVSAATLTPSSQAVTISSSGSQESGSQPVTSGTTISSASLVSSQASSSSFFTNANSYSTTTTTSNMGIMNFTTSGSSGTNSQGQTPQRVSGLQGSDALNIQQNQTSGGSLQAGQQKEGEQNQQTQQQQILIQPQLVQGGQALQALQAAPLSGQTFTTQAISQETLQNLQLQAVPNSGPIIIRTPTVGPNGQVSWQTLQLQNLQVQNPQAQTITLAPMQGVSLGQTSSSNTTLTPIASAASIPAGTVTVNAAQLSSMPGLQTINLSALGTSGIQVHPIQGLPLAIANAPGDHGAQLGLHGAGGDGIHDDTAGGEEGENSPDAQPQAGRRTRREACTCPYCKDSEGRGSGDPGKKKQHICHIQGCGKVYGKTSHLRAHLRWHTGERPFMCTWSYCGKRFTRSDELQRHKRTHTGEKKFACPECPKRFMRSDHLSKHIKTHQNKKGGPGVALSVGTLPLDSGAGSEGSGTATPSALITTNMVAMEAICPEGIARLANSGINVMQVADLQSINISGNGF
Procedure, shortened: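 Cells: HepG2, transiently transfected with cis-regulated multiplexed reporters. Exposure: 24 h. Detection: reporter transcripts amplified, fluorescently labeled, restriction-digested and sized by capillary electrophoresis. Analysis: bidirectional fit relative to DMSO.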

[7] = biological target: Signal transducer and activator of transcription 3 (Homo sapiens) (UniProt P40763); assay: ATG_STAT3_CIS: Attagene CIS-FACTORIAL HepG2 Assay for human Signal Transducer and Activator of Transcription 3 (STAT3) (AID 2282963); conditions: HepG2, Attagene cis-factorial STAT3 reporter transcription; actives raise or lower the signal
Chain of Signal transducer and activator of transcription 3 (Homo sapiens) (P40763 whole entry, looked up): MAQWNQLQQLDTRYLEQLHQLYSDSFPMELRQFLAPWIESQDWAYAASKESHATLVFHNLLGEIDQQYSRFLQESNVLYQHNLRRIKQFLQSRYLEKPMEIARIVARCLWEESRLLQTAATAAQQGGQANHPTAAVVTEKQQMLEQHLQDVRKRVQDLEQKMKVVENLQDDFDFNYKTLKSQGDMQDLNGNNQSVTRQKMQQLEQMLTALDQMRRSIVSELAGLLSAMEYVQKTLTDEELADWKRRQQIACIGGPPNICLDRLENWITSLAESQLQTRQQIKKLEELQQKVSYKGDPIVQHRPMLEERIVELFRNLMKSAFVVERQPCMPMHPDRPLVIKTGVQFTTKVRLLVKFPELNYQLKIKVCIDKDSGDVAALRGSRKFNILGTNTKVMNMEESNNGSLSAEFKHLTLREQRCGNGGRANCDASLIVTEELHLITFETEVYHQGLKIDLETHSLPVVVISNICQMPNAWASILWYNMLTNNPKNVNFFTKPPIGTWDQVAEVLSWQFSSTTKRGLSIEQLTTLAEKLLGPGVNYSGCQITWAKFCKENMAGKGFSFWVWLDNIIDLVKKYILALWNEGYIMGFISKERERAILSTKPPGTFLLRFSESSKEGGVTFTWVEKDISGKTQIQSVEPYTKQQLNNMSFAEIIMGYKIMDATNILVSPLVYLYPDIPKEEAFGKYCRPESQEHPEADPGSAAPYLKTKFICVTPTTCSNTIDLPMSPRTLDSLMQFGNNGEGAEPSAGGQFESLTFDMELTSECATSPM
Procedure, shortened: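 HepG2 cells transiently transfected with multiple cis-element-driven reporter units report endogenous transcription factor activity. After 24 h compound exposure, reporter mRNA is measured by RT-PCR, 6-FAM labelling, HpaI digestion and capillary electrophoresis. Fitted bidirectionally versus DMSO.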

[8] = ATG_TA_CIS: Attagene CIS-FACTORIAL HepG2 Assay for human TA Basal Promoter (AID 2282964); conditions: HepG2 Attagene CIS-factorial TA basal promoter reporter; actives raise or lower the signal
Procedure, shortened: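 HepG2 cells transiently transfected with multiple reporter units under cis promoter elements, reporting endogenous transcription factor activity; this endpoint tracks the TA basal promoter as background control. Reporter mRNA after 24 h dosing measured by RT-PCR/capillary electrophoresis; bidirectional fits versus DMSO.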

[9] = ATG_TCF_b_cat_CIS: Attagene CIS-FACTORIAL HepG2 Assay for human T-Cell-Factor with beta-catenin (TCF/b-cat) (AID 2282965); conditions: HepG2 TCF/beta-catenin cis-reporter transcription, actives raise or lower the signal
Procedure, shortened: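 HepG2 cells transiently transfected with cis-promoter-driven multiplexed reporter units; reporter mRNA measured 24 h after dosing by RT-PCR, FAM labelling, HpaI digestion and capillary electrophoresis. Bidirectional fitting relative to DMSO baseline.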

[10] = ATG_TAL_CIS: Attagene CIS-FACTORIAL HepG2 Assay for human TAL Basal Promoter (AID 2282966); conditions: HepG2 Attagene cis-factorial TAL promoter reporter; actives raise or lower the signal;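 further: background control endpoint measuring basal TAL promoter reporter mRNA not a specific factor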
Procedure, shortened: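 Fluorescence of labelled reporter cDNA fragments, resolved by capillary electrophoresis, gave the readout. Human HepG2 liver cells carried transiently transfected cis-element reporter units and were treated for 24 hours; activity was fitted bidirectionally against DMSO.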

[11] = ATG_TGFb_CIS: Attagene CIS-FACTORIAL HepG2 Assay for human Transforming Growth Factor (TGF) (AID 2282967); conditions: HepG2 Attagene CIS TGFb reporter, mRNA transcription; actives raise or lower the signal
Procedure, shortened: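 HepG2 cells transiently transfected with cis-promoter-driven multiple reporter units measure endogenous TF activity; reporter mRNA quantified at 24 h by RT-PCR, FAM labeling, HpaI digestion and capillary electrophoresis. Bidirectional fit vs DMSO.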

[12] = biological target: Estrogen receptor (Homo sapiens) (UniProt P03372); assay: ATG_ERa_TRANS: Attagene TRANS-FACTORIAL HepG2 Assay for human Estrogen Receptor alpha (ERa) (AID 2282970; active means hit-call score of the fitted dose curve at least 0.9, where 1 is the maximum); conditions: HepG2 Attagene TRANS ERa GAL4 reporter, mRNA
Chain of Estrogen receptor (Homo sapiens) (P03372 whole entry, looked up, the tested form may be a part): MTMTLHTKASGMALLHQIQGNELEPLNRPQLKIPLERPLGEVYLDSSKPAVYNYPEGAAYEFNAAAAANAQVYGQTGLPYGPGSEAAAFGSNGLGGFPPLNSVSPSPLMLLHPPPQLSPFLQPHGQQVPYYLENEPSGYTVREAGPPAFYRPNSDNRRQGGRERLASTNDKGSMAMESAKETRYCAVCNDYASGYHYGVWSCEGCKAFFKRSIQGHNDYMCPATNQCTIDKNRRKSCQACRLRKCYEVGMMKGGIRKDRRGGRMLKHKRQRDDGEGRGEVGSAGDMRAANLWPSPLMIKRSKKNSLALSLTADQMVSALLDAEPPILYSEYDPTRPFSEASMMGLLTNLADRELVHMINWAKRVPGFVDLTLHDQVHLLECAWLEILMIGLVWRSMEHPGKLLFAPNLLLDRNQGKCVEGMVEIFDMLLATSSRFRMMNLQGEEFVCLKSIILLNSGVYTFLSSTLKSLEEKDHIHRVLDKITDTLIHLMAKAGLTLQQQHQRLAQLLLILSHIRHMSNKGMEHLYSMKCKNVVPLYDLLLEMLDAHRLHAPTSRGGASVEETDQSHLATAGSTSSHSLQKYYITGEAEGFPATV
Procedure, shortened: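 Human liver HepG2, transient transfection of multiple GAL4-UAS reporter units; TRANS format (exogenous NR-Gal4 chimera). 24 h dosing. Readout: reporter mRNA, RT-PCR, 6-FAM primer extension, HpaI digest, capillary electrophoresis. Positive direction vs DMSO.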

[13] = biological target: X-box-binding protein 1 (Homo sapiens) (UniProt P17861); assay: ATG_Xbp1_CIS: Attagene CIS-FACTORIAL HepG2 Assay for human X-box Binding Protein 1 (XBP1) (AID 2282972); conditions: HepG2 XBP1 cis-element reporter, Attagene multiplex; actives raise or lower the signal
Chain of X-box-binding protein 1 (Homo sapiens) (P17861 whole entry, looked up): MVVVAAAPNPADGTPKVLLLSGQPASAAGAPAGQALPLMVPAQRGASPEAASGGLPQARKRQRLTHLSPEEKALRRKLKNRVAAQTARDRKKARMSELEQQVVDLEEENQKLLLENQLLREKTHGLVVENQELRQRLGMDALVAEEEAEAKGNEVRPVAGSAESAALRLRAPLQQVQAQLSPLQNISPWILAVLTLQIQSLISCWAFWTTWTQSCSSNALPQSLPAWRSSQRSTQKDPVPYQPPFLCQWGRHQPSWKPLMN
Procedure, shortened: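 HepG2, transient MRTU transfection (cis-promoter driven), 24 h compound exposure. Total RNA → oligo(dT) RT → PCR → 6-FAM labeling → HpaI cut → CE. Bidirectional fit vs DMSO.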

[14] = ATG_M_19_TRANS: Attagene TRANS-FACTORIAL HepG2 Assay for M19 Transcription Factor (Internal Marker) (AID 2282974; active means hit-call score of the fitted dose curve at least 0.9, where 1 is the maximum); conditions: HepG2 Attagene TRANS-FACTORIAL M19 internal marker reporter
Procedure, shortened: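 Reporter mRNA induction was measured in transfected HepG2 cells 24 h after dosing. Endpoint fitted upward relative to DMSO and serves as a background control within the multiplexed TRANS panel.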

[15] = ATG_GAL4_TRANS: Attagene TRANS-FACTORIAL HepG2 Assay for GAL4 (Internal Marker) (AID 2282976; active means hit-call score of the fitted dose curve at least 0.9, where 1 is the maximum); conditions: HepG2 Attagene TRANS GAL4 internal marker reporter
Procedure, shortened: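 First, HepG2 cells were transfected with reporter units under GAL4-UAS control. Next, they were treated with chemical for 24 h. Finally, RNA was reverse-transcribed, PCR-amplified, FAM-labelled and resolved by capillary electrophoresis, with induction scored against DMSO.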

[16] = ATG_VDRE_CIS: Attagene CIS-FACTORIAL HepG2 Assay for human Vitamin D Receptor Element (VDRE) (AID 2282968); conditions: HepG2 VDRE cis-reporter transcription, actives raise or lower the signal
Procedure, shortened: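 Transiently transfected HepG2 cells carrying cis-regulated reporter transcription units were exposed for 24 h. Reporter mRNA was measured by RT-PCR with fluorescent labelling and capillary electrophoresis, and fitted in both directions against DMSO.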

[17] = biological target: Steroid hormone receptor ERR1 (Homo sapiens) (UniProt P11474); assay: ATG_ERRa_TRANS: Attagene TRANS-FACTORIAL HepG2 Assay for human Estrogen-Related Receptor alpha (ERRa) (AID 2282971; active means hit-call score of the fitted dose curve at least 0.9, where 1 is the maximum); conditions: HepG2 Attagene TRANS reporter, ERRa transactivation
Chain of Steroid hormone receptor ERR1 (Homo sapiens) (P11474 whole entry, looked up, the tested form may be a part): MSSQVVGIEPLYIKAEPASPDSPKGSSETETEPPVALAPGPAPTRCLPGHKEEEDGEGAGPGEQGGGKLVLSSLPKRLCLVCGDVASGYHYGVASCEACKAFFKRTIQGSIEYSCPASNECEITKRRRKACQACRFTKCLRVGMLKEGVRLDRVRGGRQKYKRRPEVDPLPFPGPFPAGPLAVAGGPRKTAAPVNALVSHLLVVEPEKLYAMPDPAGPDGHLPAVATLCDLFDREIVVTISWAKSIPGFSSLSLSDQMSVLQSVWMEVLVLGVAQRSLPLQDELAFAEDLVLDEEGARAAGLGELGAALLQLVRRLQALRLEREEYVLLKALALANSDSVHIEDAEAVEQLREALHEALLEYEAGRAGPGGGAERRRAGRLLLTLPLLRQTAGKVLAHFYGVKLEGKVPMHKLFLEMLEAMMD
Procedure, shortened: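 Reporter transcript induction was quantified by RT-PCR and capillary electrophoresis of FAM-labelled, HpaI-cut products after 24 h treatment of HepG2 cells carrying transiently transfected GAL4-UAS reporter units and an exogenous ERRa-Gal4 fusion; activity scored as increase over DMSO.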

[18] = biological target: Nuclear receptor subfamily 1 group I member 3 (Homo sapiens) (UniProt Q14994); assay: ATG_CAR_TRANS: Attagene TRANS-FACTORIAL HepG2 Assay for human Constitutive Androstane Receptor (CAR) (AID 2282969; active means hit-call score of the fitted dose curve at least 0.9, where 1 is the maximum;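 further: activators raise reporter mRNA above DMSO so AC50 marks induction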); conditions: HepG2 Attagene TRANS-FACTORIAL CAR reporter
Chain of Nuclear receptor subfamily 1 group I member 3 (Homo sapiens) (Q14994 whole entry, looked up, the tested form may be a part): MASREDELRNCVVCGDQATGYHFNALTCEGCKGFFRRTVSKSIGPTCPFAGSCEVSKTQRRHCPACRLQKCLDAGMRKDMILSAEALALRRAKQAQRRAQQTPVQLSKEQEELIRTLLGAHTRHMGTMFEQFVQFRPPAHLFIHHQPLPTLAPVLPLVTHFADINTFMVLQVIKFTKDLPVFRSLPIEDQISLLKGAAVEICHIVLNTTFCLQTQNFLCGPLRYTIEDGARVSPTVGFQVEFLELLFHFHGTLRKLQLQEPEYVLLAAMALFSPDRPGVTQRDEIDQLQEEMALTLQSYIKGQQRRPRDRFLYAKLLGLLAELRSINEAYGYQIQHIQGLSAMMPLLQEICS
Procedure, shortened: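 HepG2 cells transiently transfected with GAL4-UAS reporter units; TRANS format reads activity of exogenous chimeric NR-Gal4 protein. After 24 h dosing, reporter mRNA quantified by RT-PCR, 6-FAM labelling and capillary electrophoresis; gain of signal fitted against DMSO.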

[19] = ATG_SREBP_CIS: Attagene CIS-FACTORIAL HepG2 Assay for human Sterol Regulatory Element Binding (SREBP) (AID 2282962); conditions: HepG2 Attagene cis-factorial SREBP reporter, mRNA; actives raise or lower the signal
Procedure, shortened: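 Transfected HepG2 (cis-regulated reporter library, endogenous TFs) → compound 24 h → total RNA → oligo(dT) RT → reporter-specific PCR → FAM primer extension, HpaI cut → CE fluorescence. Fit bidirectional vs DMSO.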

[20] = biological target: Estrogen-related receptor gamma (Homo sapiens) (UniProt P62508); assay: ATG_ERRg_TRANS: Attagene TRANS-FACTORIAL HepG2 Assay for human Estrogen-Related Receptor gamma (ERRg) (AID 2282977; active means hit-call score of the fitted dose curve at least 0.9, where 1 is the maximum;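 further: hits increase reporter signal over DMSO so potencies reflect activators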); conditions: HepG2 Attagene TRANS reporter, ERRg transactivation
Chain of Estrogen-related receptor gamma (Homo sapiens) (P62508 whole entry, looked up, the tested form may be a part): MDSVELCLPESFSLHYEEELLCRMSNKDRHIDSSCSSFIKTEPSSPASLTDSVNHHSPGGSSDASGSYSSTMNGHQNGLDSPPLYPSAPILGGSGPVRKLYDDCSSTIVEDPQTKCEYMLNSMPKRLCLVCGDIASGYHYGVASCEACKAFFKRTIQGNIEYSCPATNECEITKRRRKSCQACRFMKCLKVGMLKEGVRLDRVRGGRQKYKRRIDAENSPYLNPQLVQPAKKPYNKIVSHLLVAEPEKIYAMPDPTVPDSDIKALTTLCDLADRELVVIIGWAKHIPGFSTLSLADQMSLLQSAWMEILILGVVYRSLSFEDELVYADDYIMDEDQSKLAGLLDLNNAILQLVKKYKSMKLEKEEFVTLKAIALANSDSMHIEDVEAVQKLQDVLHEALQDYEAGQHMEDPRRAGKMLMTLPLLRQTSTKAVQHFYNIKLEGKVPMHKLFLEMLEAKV
Procedure, shortened: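 HepG2 cells transiently transfected with multiplexed GAL4-UAS reporter units driven by chimeric NR-Gal4 proteins; 24 h exposure. Reporter mRNA quantified by RT-PCR, fluorescent labelling, HpaI digestion and capillary electrophoresis; gain of signal vs DMSO.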

Measured: AC50

O=C1c2ccccc2C(=O)C1c1nc2ccccc2c(Br)c1O
active: [2] 5.42 µM | [11] 100 µM
inactive: [1] | [3] | [4] | [5] | [6] | [7] | [8] | [9] | [10] | [12] | [13] | [14] | [15]

Cc1cccc(C(=O)O)c1
inactive: [1] | [2] | [3] | [4] | [5] | [6] | [7] | [8] | [9] | [10] | [11] | [16] | [12] | [17] | [13] | [15]

CCOC(=O)CC
inactive: [1] | [2] | [3] | [4] | [5] | [6] | [7] | [8] | [9] | [10] | [16] | [18] | [12] | [13]

CCC(=O)Oc1ccc(/C(CC)=C(\CC)c2ccc(OC(=O)CC)cc2)cc1
inactive: [3] | [19] | [7] | [10] | [11]
active: [1] 37.8 µM | [2] 2.95 µM | [5] 37.8 µM | [6] 23.4 µM | [8] 38.2 µM | [9] 26.4 µM | [16] 4.32 µM | [12] 0.54 µM | [13] 27.5 µM

CCCCCCCCCCCCCCCCCC#N
inactive: [1] | [2] | [3] | [4] | [5] | [6] | [19] | [9] | [10] | [11] | [18] | [12] | [13] | [15]

CCCCCC/C=C/C=O
active: [2] 37.8 µM | [3] 15 µM
inactive: [1] | [4] | [5] | [6] | [7] | [8] | [9] | [10] | [11] | [17] | [13] | [14] | [15] | [20]

CC(=O)Oc1ccc(C)cc1
inactive: [1] | [2] | [3] | [4] | [5] | [6] | [19] | [9] | [10] | [13] | [14] | [15]

CCCCCCCC(C)=O
inactive: [1] | [2] | [3] | [4] | [5] | [6] | [7] | [8] | [9] | [10] | [11] | [16] | [13] | [15]

O=C(O)CC(C(=O)O)C(CC(=O)O)C(=O)O (centres undefined)
inactive: [1] | [2] | [3] | [5] | [6] | [19] | [7] | [8] | [9] | [10] | [11] | [16] | [13] | [14]
